Consider 15 molecules from PubChem BioAssay.

Experiment [1] has as its target Cell division control protein 42 homolog (Homo sapiens) (UniProt P60953). Kind of experiment: activated mutant Cdc42 GTP-binding inhibitors, dose response, biochemical, multiplex bead flow cytometry, Bodipy-FL-GTP (AID 1333;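 active = fitted half-maximal concentration within the tested dose range, moderate curve steepness, a statistically real signal drop, and little compound fluorescence or tag-binding interference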).
For experiment [2] the target is unchanged. The experiment is described as follows: wildtype Cdc42 GTP-binding inhibitors, dose response, biochemical, multiplex bead flow cytometry, Bodipy-FL-GTP (AID 1334;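 active = fitted half-maximal concentration within the tested range, moderate curve steepness, significant signal drop, and little compound fluorescence or bead-linkage interference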). Particulars: bead-based flow cytometry, Bodipy-FL-GTP binding to GST-Cdc42; at 100 µM (top of the series) unless noted. On the technique in general: Flow cytometry measures light scatter and fluorescence of single cells or particles in a stream.

The target of experiment [3] is GTPase HRas (Homo sapiens) (UniProt P01112). The experiment is described as follows: inhibitors of GTP binding to wildtype Ras, dose response, biochemical, multiplex bead flow cytometry (AID 1335;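 active = fitted half-maximal concentration within 10 nM to 100 µM, steepness 0.5 to 2, significant signal drop, low assay interference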). Particulars: bead-based flow cytometry, Bodipy-GTP binding to GST-Ras; at 100 µM (top of the series) unless noted.
Sequence of GTPase HRas (Homo sapiens) (P01112 whole entry, looked up): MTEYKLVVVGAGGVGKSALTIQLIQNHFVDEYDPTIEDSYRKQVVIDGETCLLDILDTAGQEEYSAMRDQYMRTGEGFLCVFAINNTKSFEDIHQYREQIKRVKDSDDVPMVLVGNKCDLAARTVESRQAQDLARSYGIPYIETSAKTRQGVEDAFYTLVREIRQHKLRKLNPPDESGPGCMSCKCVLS
Experiment [4] concerns Ras-related protein Rab-7a (dog), GTP binding. Kind of experiment: Rab7 GTP binding inhibitors, potency, dose response, biochemical, wildtype, multiplex bead flow cytometry (AID 1336; call rule not given here).
The target of experiment [5] is Ras-related C3 botulinum toxin substrate 1 (Homo sapiens) (UniProt P63000). The experiment is described as follows: wildtype Rac1 GTP binding inhibitors, dose response, biochemical, multiplex bead flow cytometry (AID 1340). Particulars: GST-Rac1 beads, Bodipy-FL-GTP binding; at 100 µM (top of the series) unless noted.
Experiment [6] deals with GTPase HRas (Homo sapiens) (UniProt P01112). Kind of experiment: activated Ras mutant GTP binding inhibitors, dose response, biochemical, multiplex bead flow cytometry (AID 1341;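 active = dose-response curve with midpoint inside the tested range, moderate steepness, significant amplitude and little compound fluorescence or bead-attachment interference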;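 also: GST-tagged constitutively activated Ras mutant immobilized on beads and multiplexed with other GTPases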).

For part of these data: Potency and affinity values are given separately. Active and inactive are the calls of the source.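 The calls were made as follows, unless noted: active = dose curve with midpoint inside tested range, moderate steepness, plateau gap beyond fit error, low compound glow and bead-link interference; inactive = the rest.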

Sequence of Cell division control protein 42 homolog (Homo sapiens) (P60953 whole entry, looked up): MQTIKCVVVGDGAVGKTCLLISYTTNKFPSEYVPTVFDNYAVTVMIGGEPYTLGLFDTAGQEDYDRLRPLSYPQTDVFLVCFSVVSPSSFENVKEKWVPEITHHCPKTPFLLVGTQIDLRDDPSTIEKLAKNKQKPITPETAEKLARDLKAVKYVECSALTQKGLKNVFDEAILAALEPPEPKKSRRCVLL

In the case of `C/C(=N\Nc1ccc(S(N)(=O)=O)cc1[N+](=O)[O-])c1ccc2c(c1)OCO2`, the call in experiment [1], in experiment [4] and in experiment [6] was inactive. In experiment [2], the fluorescence, percent of control (lower = inhibition) is 36.3%. This molecule also displayed a GTP binding, percent of control in experiment [3] of 79.8%. In addition, in experiment [5], the GTP binding signal, raw median fluorescence (lower = inhibition) (MCF (arbitrary fluorescence units)) worked out at 220.

Take `Cc1nn(Cc2ccccc2)c(C)c1NC(=O)CSc1nc2c(c(C(F)(F)F)n1)CCc1ccccc1-2`: the result in experiment [1], in experiment [4] and in experiment [6] was inactive. Moreover, the fluorescence, percent of control (lower = inhibition) in experiment [2] was determined as 33.3%. In experiment [3], the GTP binding, percent of control came to 73.5%. The GTP binding signal, raw median fluorescence (lower = inhibition) (MCF (arbitrary fluorescence units)) in experiment [5] was found to be 175.

On to `COC(=O)COc1ccc(/C=N/NC(=O)c2ccc(N(Cc3ccccc3)S(C)(=O)=O)cc2)cc1`, for which the result in experiment [1], in experiment [4] and in experiment [6] was inactive. In addition, the fluorescence, percent of control (lower = inhibition) in experiment [2] is 39.7%. Also, the GTP binding, percent of control in experiment [3] was 55.5%. For the same molecule, the GTP binding signal, raw median fluorescence (lower = inhibition) (MCF (arbitrary fluorescence units)) in experiment [5] turned out to be 124.

On to `Cc1cc(C)n2ncc(C(=O)O)c2n1`, for which the molecule was classed as inactive in experiment [1], in experiment [4] and in experiment [6]. In addition, the fluorescence, percent of control (lower = inhibition) in experiment [2] came to 35.6%. For the same molecule, the GTP binding, percent of control in experiment [3] is 84%. In experiment [5], this molecule returned a GTP binding signal, raw median fluorescence (lower = inhibition) (MCF (arbitrary fluorescence units)) of 266.

Consider `NC(=O)COC(=O)c1cccc2c1-c1ccccc1C2=O`, for which the molecule was called inactive in experiment [1], in experiment [4] and in experiment [6]. In experiment [2], the fluorescence, percent of control (lower = inhibition) is 33.4%. Also, the GTP binding, percent of control in experiment [3] came out at 75%. For the same molecule, the GTP binding signal, raw median fluorescence (lower = inhibition) (MCF (arbitrary fluorescence units)) in experiment [5] was 176.

Regarding `COc1cc(/C=N/NC(=O)c2cc3ccccc3cc2O)ccc1OCCN1CCCCC1`, the call in experiment [1], in experiment [4] and in experiment [6] was inactive. Besides, the fluorescence, percent of control (lower = inhibition) in experiment [2] turned out to be 39.4%. Further, in experiment [3], the GTP binding, percent of control amounted to 91.1%. Besides, in experiment [5], the GTP binding signal, raw median fluorescence (lower = inhibition) (MCF (arbitrary fluorescence units)) stood at 328.

As to `CCn1c(=N)c(S(=O)(=O)c2ccc(C)cc2)cc2c(=O)n3ccccc3nc21`, the molecule was called inactive in experiment [1], in experiment [4] and in experiment [6]. Further, the fluorescence, percent of control (lower = inhibition) in experiment [2] amounted to 36.8%. Further, in experiment [3], the GTP binding, percent of control stood at 79.5%. This molecule came in with a GTP binding signal, raw median fluorescence (lower = inhibition) (MCF (arbitrary fluorescence units)) in experiment [5] of 174.

With `COC(=O)c1cn(CCOc2ccc(C)cc2)c2ccccc12`, the molecule was called inactive in experiment [1], in experiment [4] and in experiment [6]. The fluorescence, percent of control (lower = inhibition) in experiment [2] was determined as 37%. The molecule further came in with a GTP binding, percent of control in experiment [3] of 84.4%. In experiment [5], the GTP binding signal, raw median fluorescence (lower = inhibition) (MCF (arbitrary fluorescence units)) was determined as 175.

Regarding `Cc1noc(C)c1COc1cccc(C(=O)NCc2ccccc2Cl)c1`, the outcome in experiment [1], in experiment [4] and in experiment [6] was inactive. For the same molecule, in experiment [2], the fluorescence, percent of control (lower = inhibition) amounted to 91.7%. The molecule also had a GTP binding, percent of control in experiment [3] of 163%. Further, the GTP binding signal, raw median fluorescence (lower = inhibition) (MCF (arbitrary fluorescence units)) in experiment [5] was determined as 186.

As for `COc1ccc(C=O)cc1CSc1ncccc1C(=O)O`, the result in experiment [1], in experiment [4] and in experiment [6] was inactive. In experiment [2], the fluorescence, percent of control (lower = inhibition) is 61.6%. Further, in experiment [3], the GTP binding, percent of control was 88.9%. In experiment [5], this molecule came in with a GTP binding signal, raw median fluorescence (lower = inhibition) (MCF (arbitrary fluorescence units)) of 33.8.

As for `COc1ccccc1CNCc1sc(C(=O)O)cc1C`, the molecule was classed as inactive in experiment [1], in experiment [4] and in experiment [6]. In addition, the fluorescence, percent of control (lower = inhibition) in experiment [2] is 61.8%. The molecule further registered a GTP binding, percent of control in experiment [3] of 85.7%. In addition, the GTP binding signal, raw median fluorescence (lower = inhibition) (MCF (arbitrary fluorescence units)) in experiment [5] turned out to be 35.2.

`O=S(=O)(Cc1ccc(Cl)cc1)c1ccccc1-c1nnc(-c2ccccc2)o1`: the call in experiment [1], in experiment [4] and in experiment [6] was inactive. In addition, the fluorescence, percent of control (lower = inhibition) in experiment [2] is 104%. The same molecule had a GTP binding, percent of control in experiment [3] of 196%. The molecule also returned a GTP binding signal, raw median fluorescence (lower = inhibition) (MCF (arbitrary fluorescence units)) in experiment [5] of 207.

Take `O=C(O)/C=C/c1cn(Cc2ccccc2)nc1-c1ccccc1`: the molecule was classed as inactive in experiment [1], in experiment [4] and in experiment [6]. In addition, the fluorescence, percent of control (lower = inhibition) in experiment [2] turned out to be 101%. The same molecule displayed a GTP binding, percent of control in experiment [3] of 72.4%. In experiment [5], this molecule had a GTP binding signal, raw median fluorescence (lower = inhibition) (MCF (arbitrary fluorescence units)) of 175.

Turning to `c1ccc(-c2onc3c2CCCC3)cc1`, the molecule was called inactive in experiment [1], in experiment [4] and in experiment [6]. Also, the fluorescence, percent of control (lower = inhibition) in experiment [2] is 97.3%. For the same molecule, the GTP binding, percent of control in experiment [3] came to 144%. This molecule also came in with a GTP binding signal, raw median fluorescence (lower = inhibition) (MCF (arbitrary fluorescence units)) in experiment [5] of 192.

`O=C(NCc1ccc(F)cc1)C(c1ccccc1)N(CC1CCCO1)C(=O)Cn1nnc2ccccc21` (stereo not given): the molecule was called inactive in experiment [1], in experiment [4] and in experiment [6]. The fluorescence, percent of control (lower = inhibition) in experiment [2] amounted to 53.6%. Besides, the GTP binding, percent of control in experiment [3] was 70.1%. Further, in experiment [5], the GTP binding signal, raw median fluorescence (lower = inhibition) (MCF (arbitrary fluorescence units)) amounted to 0.
